Screen size: about 310,000 compounds; about 2,200 (0.71%) showed an effect of 50% or more. Effects have a minus sign here. The full list was thinned out, with strong results kept by preference.
Molecular target: human ether-à-go-go-related gene (hERG) potassium channel (human, UniProt Q12809)
Assay: primary screen, population patch clamp on CHO cells stably expressing hERG; higher = less effect of the substance

Sequence of human ether-à-go-go-related gene (hERG) potassium channel (Q12809 whole entry, looked up): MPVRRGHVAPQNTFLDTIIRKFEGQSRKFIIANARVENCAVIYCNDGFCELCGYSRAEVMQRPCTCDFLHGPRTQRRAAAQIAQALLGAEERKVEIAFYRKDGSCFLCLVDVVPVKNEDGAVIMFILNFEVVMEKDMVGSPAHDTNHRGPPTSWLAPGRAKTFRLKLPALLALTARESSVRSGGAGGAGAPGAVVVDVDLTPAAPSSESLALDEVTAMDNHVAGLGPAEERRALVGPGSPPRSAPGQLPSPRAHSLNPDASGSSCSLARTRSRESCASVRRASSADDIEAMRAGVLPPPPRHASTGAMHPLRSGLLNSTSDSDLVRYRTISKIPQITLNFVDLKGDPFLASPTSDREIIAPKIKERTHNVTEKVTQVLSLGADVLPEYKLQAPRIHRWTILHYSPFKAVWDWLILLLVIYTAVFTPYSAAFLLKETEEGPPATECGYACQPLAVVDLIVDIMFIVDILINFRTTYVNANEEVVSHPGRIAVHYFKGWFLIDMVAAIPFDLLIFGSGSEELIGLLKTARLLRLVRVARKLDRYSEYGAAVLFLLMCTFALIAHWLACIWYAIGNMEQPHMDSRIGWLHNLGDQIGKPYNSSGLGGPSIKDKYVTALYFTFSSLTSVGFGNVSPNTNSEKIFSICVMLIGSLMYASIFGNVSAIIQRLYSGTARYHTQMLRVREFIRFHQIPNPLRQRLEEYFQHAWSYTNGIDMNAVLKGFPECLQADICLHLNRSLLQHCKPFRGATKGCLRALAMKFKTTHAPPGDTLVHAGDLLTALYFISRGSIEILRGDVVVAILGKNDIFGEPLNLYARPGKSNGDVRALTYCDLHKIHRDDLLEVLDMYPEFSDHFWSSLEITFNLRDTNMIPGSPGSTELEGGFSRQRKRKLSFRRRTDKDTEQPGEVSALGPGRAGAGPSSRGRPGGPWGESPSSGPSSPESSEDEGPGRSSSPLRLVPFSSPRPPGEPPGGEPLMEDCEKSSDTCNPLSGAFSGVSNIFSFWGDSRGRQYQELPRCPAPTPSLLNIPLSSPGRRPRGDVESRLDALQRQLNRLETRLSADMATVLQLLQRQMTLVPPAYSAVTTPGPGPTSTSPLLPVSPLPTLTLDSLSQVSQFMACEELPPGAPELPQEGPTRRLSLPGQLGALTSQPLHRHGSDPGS

SMILES	hERG current change (%, negative = inhibition) at 1uM [%]
O=C(c1ccccc1)c1ccc(OCC(O)CN2CCN(S(=O)(=O)N3CCCCC3)CC2)cc1 (centres unmarked)	-12.6
CCOc1cc(S(=O)(=O)N2CCN(CC)CC2)ccc1Cl	6.75
CCn1cnc2cc(NCc3nc4ccccc4n3Cc3ccccc3)ccc21	-15.2
O=C(c1ccccc1)c1ccc2c(c1)OCCOCCOCCO2	8.88
CCOC(=O)CSC1=NC(=O)/C(=C/c2ccc(Br)cc2)S1	9.71
CCN1CCN(c2ccc([N+](=O)[O-])cc2C#N)CC1	-49.8
O=C(NCC1CCN(C(=O)c2ccc([N+](=O)[O-])cc2)CC1)c1ccc([N+](=O)[O-])cc1	-74.6
Cc1cccc(OCC(=O)N2CCN(C(=O)c3ccc([N+](=O)[O-])cc3)CC2)c1	-38.8
CC1(C)Cc2c(cnn2-c2ccccc2)C(NC(=O)CCc2ccc(=O)[nH]n2)C1 (centres unmarked)	8.83
CC(C)(C)OC(=O)NC(CNCc1ccccc1)Cc1ccccc1 (centres unmarked)	3.93
CCOC(=O)C(OC(=O)c1sc(=S)n(C)c1C)C(C)=O (centres unmarked)	18
F[B-](F)(F)F.OCCCCC[NH+]=c1cc(-c2ccccc2)oc2ccc(Cl)cc12	-86.1
COc1cccc(/C=C/C(=O)OCC(=O)Nc2cc(C(F)(F)F)ccc2Cl)c1	8.68
Cc1cccc(S(=O)(=O)Nc2cccc3c2C(=O)c2ccccc2-3)c1	3.03
BrCC1C[n+]2c(SCc3ccccc3)nc3sc4c(c3c2O1)CCCC4.[Br-] (centres unmarked)	10.3
O=C(Nc1cc(Cl)cc(Cl)c1)c1cnn2cccnc12	16.2
O=C(CCC(=O)N1CCOc2ccc(Cl)cc21)NCCCN1CCC(Cc2ccccc2)CC1	-64.7
CCc1ccccc1NC(=O)/C(=C/c1ccccc1)c1ccccc1	-4.2
OCC1(CCc2ccccc2)CCN(Cc2cc(F)ccc2-n2cccn2)CC1	-85.3
CS(=O)(=O)O.Oc1ccc(C2CNCCc3c2cc(O)c(O)c3Cl)cc1 (centres unmarked)	-0.982
CCCCN(C(=O)CSc1nn(-c2ccc(F)cc2)c(=S)s1)c1c(N)n(CCCC)c(=O)[nH]c1=O	8.15
Cc1cccc(OCC(O)Cn2c(=N)n(CCN3CCCCC3)c3ccccc32)c1.Cl (centres unmarked)	-59.8

SMILES	hERG current change (%, negative = inhibition) at 1uM [%]
O=C(NC1CC2CCCC(C1)N2Cc1cccs1)N1CCOCC1 (centres unmarked)	3.19
CC(=O)CCC(=O)NCCc1ccccc1F	5.68
OCC1(CCc2ccccc2)CCN(Cc2ccccc2Cl)CC1	-54.6
CCOc1ccc(OCCCC(=O)ON=C(N)c2ccccc2C)cc1	2.24
O=C(COc1ccccc1)N1CCN(C2CCCC2)CC1.O=C(O)C(=O)O	8.65
COc1ccc(CCC(=O)N2CCN(C(=O)c3ccccc3)CC2)cc1	14.6
CCc1c(C)nc2ncnn2c1NCc1cccs1	6.69
CC(C)CN(CC(C)C)CC(O)COc1ccc([N+](=O)[O-])cc1.Cl (centres unmarked)	-52.1
CC1(C(=O)NCCc2c[nH]c3ccccc23)C=CC2(CCCCC2)N1C(=O)c1ccccc1 (centres unmarked)	2.59
CN1CCN(C(=O)CCC(=O)NCc2ccc(F)cc2)CC1	9.84
Cl.ClCCN1C2=NCCCN2c2ccccc21	-1.36
CCCCNC(=O)Cn1cnc2sc(C(=O)OCC)c(C)c2c1=O	8.3
O=C(N/C(=C\c1cccs1)C(=O)N1CCOCC1)c1ccco1	-2.36
COc1ccccc1S(=O)(=O)Cc1ccc(C(=O)NCCN2CCCCCC2)o1	9.15
CC(C)Sc1nc2c(c(=O)[nH]c(=O)n2C)n1Cc1ccc(Cl)cc1	4.3
C/C(=N/NC(=O)CN1CCN(Cc2ccccc2Cl)CC1)c1ccncc1	-18.3
CN(C)CCN1C(=O)c2oc3ccccc3c(=O)c2C1c1ccc(F)cc1 (centres unmarked)	-2.93
Cc1ccc(-c2cc(-c3ccccc3)cc(-c3ccccc3)[n+]2-c2ccc(C(=O)O)cc2)cc1.[O-][Cl+3]([O-])([O-])[O-]	7.88
O=C(Oc1ccc(OC(=O)c2ccncc2)cc1)c1ccncc1	0.316
NNC(=O)c1cncn1-c1ccc(F)cc1	12.3
Cc1cccn2c(=O)c3cc(C#N)c(=NC(=O)c4cccnc4)n(CC4CCCO4)c3nc12 (centres unmarked)	-10.2
CCCn1c(SCC(=O)Nc2cccc(C(=O)OCC)c2)nnc1-c1ccoc1C	5.88

SMILES	hERG current change (%, negative = inhibition) at 1uM [%]
CCCCCn1c(=NC(=O)c2cccnc2)c(C#N)cc2c(=O)n3cccc(C)c3nc21	-5.66
CCC1CCCN1Cn1cnc2c([nH]c3ccc(C)cc32)c1=O (centres unmarked)	-54.9
COc1ccc(COc2ccsc2C(=O)Nc2ccc(Cl)c(Cl)c2)cc1	13.6
COc1ccc(NC(=O)CCN2CCN(C/C=C/c3ccccc3)CC2)cc1	-37.8
Cc1ccc2[nH]c3c(=O)n(CCN4CCOCC4)cnc3c2c1	6.2
CCN(CC(=O)N1CCOCC1)S(=O)(=O)c1ccccc1	12.4
CCOc1ccc(/C=C(/NC(=O)c2ccc(Cl)cc2)C(=O)O)cc1OCC	-4.42
N=c1c(S(=O)(=O)c2ccc(Cl)cc2)cc2c(=O)n3ccccc3nc2n1Cc1cccnc1	7.26
COc1ccc(OCCOC(=O)c2[nH]c(C)c(C(C)=O)c2C)cc1	8.51
COc1ccc2cc(C(=O)C3CCCN(Cc4cccc(C)n4)C3)ccc2c1 (centres unmarked)	11.2
O=C(NNC(=O)c1ccc(Cl)c(S(=O)(=O)Nc2ccc(Cl)cc2)c1)c1ccc(=O)[nH]c1	14.5
Cc1ccc(S(=O)(=O)NC(C)C(=O)NC2CCCCCC2)cc1 (centres unmarked)	-2.05
COc1ccc(-c2[nH]ncc2CN2CCN(c3ccccn3)CC2)c(OC)c1	2.51
CN(CCCNC(=O)C1CCC(=O)N1Cc1ccccc1Cl)c1ccccc1 (centres unmarked)	19.2
Cc1cc(NC(=O)c2ccc3c(c2)C(=O)N(C)C3=O)no1	16.4
Clc1ccc(C[n+]2cc(-c3ccccc3)n3c2CCC3)cc1.[Cl-]	7.34
CCN(CC)CCNC(=O)c1ccc(NC(=O)c2cc(-c3ccco3)nc3ccccc23)cc1	9.15
COc1ccc(N2CCN(C(=O)c3ccc(C)cc3)CC2)c([N+](=O)[O-])c1	-29.7
COc1cccc(CC2(CO)CCCN(Cc3ccc(-c4ccco4)cc3)C2)c1 (centres unmarked)	9.67
CCOC(=O)N1CCN(CC(=O)Nc2c(C(=O)OC)[nH]c3ccccc23)CC1	7.01
c1nc(NCC2(N3CCOCC3)CCCCC2)c2ccsc2n1	-54.5
CCOC(=O)c1c(C)n(CC(O)c2ccccc2)c2ccc(O)cc12 (centres unmarked)	13.6

SMILES	hERG current change (%, negative = inhibition) at 1uM [%]
Cn1c(N)c(C(=O)COC(=O)CSc2ccc(Cl)cc2)c(=O)n(C)c1=O	-2.13
COc1cc(C(=O)N(C)CC2CCN(CCc3cccc(C(F)(F)F)c3)CC2)ccc1C	-63.8
Cc1cccn2c(=O)c3cc(C(=O)NCC4CCCO4)c(=N)n(C4CCCC4)c3nc12 (centres unmarked)	-80.3
O=C(C/C(=N\NC(=O)c1ccccc1Br)C(F)(F)F)c1cccs1	3.65
Cc1ccc(C(=O)Nc2ccc(OCc3ccccc3)cc2)cc1[N+](=O)[O-]	2
COc1ccccc1COCC(O)CNCC1(N2CCCCC2)CCCCC1.O=C(O)C(=O)O (centres unmarked)	0.206
O=C(CSc1ccccc1)N1CCCC(N2CCN(c3ccccc3)CC2)C1 (centres unmarked)	2.18
O=C(NCc1ccccc1)C(=O)NCC1OCCN1C(=O)c1cccs1 (centres unmarked)	-54.6
CCOC(=O)C(O)(CC(=O)Nc1ccc(Cl)cc1Cl)C(F)(F)F (centres unmarked)	6.91
COc1ccc(C2c3ccc4ccccc4c3Oc3ncn(CCN(C)C)c(=N)c32)cc1 (centres unmarked)	-40.1
COc1ccc(-c2csc(N(CCCN(C)C)C(=O)c3cccs3)n2)cc1.Cl	-51.6
CS(=O)(=O)N1CCN(C(=O)c2ccc(-c3ccccc3)cc2)CC1	9.18
CCOC(=O)C1(CCOc2ccccc2)CCN(Cc2cc(OC)cc(OC)c2)CC1	-61.5
COc1ccc(/C=C/c2cc(=O)c3cc(Cl)ccc3o2)cc1	9.88
CCn1c(N2CCN(Cc3ccc([N+](=O)[O-])cc3)CC2)nc2ccccc21.Cl	-81.2
O=C1CCCC(O)=C1C1NCCc2ccccc21 (centres unmarked)	9.52
O=C(C1CCC1)N1CCN(c2ccnc3cc(Cl)ccc23)CC1	-59.6
OCC1(Cc2cccc(C(F)(F)F)c2)CCN(Cc2cc(F)cc(F)c2)CC1	4.2
CCCCCn1c(=O)c(C(=O)c2ccccc2)nc2ccccc21	-52.5
CCOc1ccc(N2C(=O)CC(NCCNc3ccc([N+](=O)[O-])cn3)C2=O)cc1 (centres unmarked)	-37.8
